Shown are actives, neighbours in structure and some others; about 10% of the full set was active somewhere.
BAZ2B block – BAZ2B (human) inhibition | Q9UIF8 | Potency, µM (doses to about 114 µM), inactives show at the top dose activity change, negative = inhibition, hits mostly inhibitors | AlphaScreen BAZ2B-H3K14Ac peptide displacement | 360,000 tested, 4.4% active; note: potency is the fitted concentration of half-maximal effect; % is set by controls: 0 for no effect and ±100 for the full control effect; nearly all actives have a fitted effect of over 60% in size
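BAZ2B (50 nM) with biotin-H3(5-23)K14Ac peptide (50 nM) in PBS pH 7.4, 0.01% Tween-20, preformed 30 min, then compound 30 min at room temperature; top concentration 110uM. AlphaScreen streptavidin donor/nickel chelate acceptor beads (10 ug/mL final), 20 min dark, signal read.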
Six1-Eya2 blk – Six1/Eya2 interaction inhibition; Q15475+O00167; AlphaScreen GST-Six1/His-Eya2 binding, biochemical; hits give low values; activity change, % (no concentration beside the values); 360,000 tested, 0.56% active; AID 651725; in the data active = activity change below about -65%; inconclusive = mostly about -30% to -63%; note: % is set by controls: 0 for no effect and ±100 for the full control effect
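AlphaScreen luminescence read after one hour at 37 °C in darkness. Pin-transferred compounds met GST-Six1 and His-Eya2 protein (5X stock 250 nM/500 nM) plus glutathione donor and Ni-chelate acceptor beads (5X, 50 ug/mL).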
JMJD2A Tudor – blocks the human JMJD2A Tudor domain. O75164. Potency, µM (doses to about 114 µM), for inactives: at the top dose activity change, negative = inhibition, usual class: inhibitors. AlphaScreen JMJD2A-Tudor / H3K4me3 peptide binding. AID 504339. 390,000 tested, 4.4% active; note: potency is the fitted concentration of half-maximal effect; % is set by controls: 0 for no effect and ±100 for the full control effect; nearly all actives have a fitted effect of over 50% in size
HP1b chromo inh – blocks HP1-beta chromodomain binding to methylated histone tails | Potency, µM (highest dose often 114 µM), for inactives: at the top dose activity change, negative = inhibition, usual class: inhibitors | P83916 | AID 540317 | AlphaScreen HP1-beta / biotin-H3K9me3 peptide binding | 390,000 tested, 0.56% active; note: potency is the fitted concentration of half-maximal effect; nearly all actives have a fitted effect of over 70% in size
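AlphaScreen: HP1-beta (50 nM) preformed 30 min with biotin-H3(1-18)K9me3 peptide (50 nM) in PBS pH 7.4, 0.01% Tween-20. Compound added for 30 min at RT, then streptavidin donor/nickel chelate acceptor beads (10 ug/mL) for 30 min.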
G9a inh – inhibitors of human histone lysine methyltransferase G9a. G9a H3K9 monomethylation, AlphaScreen, 2 h. Potency, µM (highest dose often 102 µM), without a hit: at the top dose activity, negative = inhibition, hits mostly inhibitors. 350,000 tested, 8.8% active. AID 504332; note: potency is the fitted concentration of half-maximal effect; % is set by controls: 0 for no effect and ±100 for the full control effect; nearly all actives have a fitted effect of over 75% in size
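G9a (20 nM) was preincubated 15 min with compound, then reacted 2 h at room temperature with 500 nM biotin-H3K9 peptide and 20 µM SAM. Monomethyl-H3K9 detected by AlphaScreen using anti-H3K9me1 antibody.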
CtBP-E1A inh – CtBP/E1A binding inhibition; 340,000 tested, 0.49% active; AID 651724; AlphaScreen GST-E1A/His-CtBP binding, 1536-well; hits give low values; activity change, % (test concentration not listed); in the data active = activity change below about -65%; inconclusive = mostly about -30% to -63%; note: % is set by controls: 0 for no effect and ±100 for the full control effect
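In 5 uL wells, 23 nL compound meets equimolar GST-E1A and His-CtBP (5X stock 125 nM each) for 2 h, 37 °C. Beads (5X, 50 ug/mL) then 1 h, 37 °C, dark.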
The depositor's hits bear a star; ? = inconclusive; . = no result given; [ ] = remark or other dose. Unless noted, calls come from the whole dose curve; as a rule, active = well fitted inhibition curve with a large enough effect; inconclusive = small, poorly fitted or top-dose-only effect; inactive = no such curve, though single readings can be large or run the other way.

SMILES | BAZ2B block | Six1-Eya2 blk | JMJD2A Tudor | HP1b chromo inh | G9a inh | CtBP-E1A inh
COCCCn1c(SCc2cccc(Cl)c2)nc2c(sc3ccccc32)c1=O | 0.8% | . | 3.3% | 51.8% | 4.8%[59 µM] | .
O=C(O)CCCCCN1C(=O)C(O)=C(C(=O)/C=C/c2ccccc2)C1c1cccc([N+](=O)[O-])c1 (centres undefined) | ? | -14.3 | -17.5% | 27.5% | 44.7µM* | 3.7
Cc1c(O)ccc(/C(Cc2ccc3ccccc3n2)=N\O)c1O | ? | -7.9 | -31.3% | 10.4% | 3.4%[12.7 µM] | -6.6
Cc1ccc(CNC(=O)C(C)n2c(=O)cc(C(F)(F)F)c3c(C)nn(C)c32)cc1 (centres undefined) | -3.7% | . | -12.7% | 9.3% | 22.9%[59 µM] | .
CCN(CC)c1nn2c(=O)c(C(=O)NCCc3cccc(C)c3)cnc2s1 | -10.9% | . | -15.3% | 4.3% | 21.9%[59 µM] | .
CCN(CC)c1ccc(N)cc1S(=O)(=O)Nc1ccccc1OC | ? | -6.2 | ? | 11.2µM* | 2.51µM* | -7.3
Nc1cc(C(=O)O)ccc1Sc1ccccc1C(=O)O | -33.4% | -0.3 | -32.2% | -7.8% | 4.47µM* | .
COc1ccccc1C1c2c(ncn(-c3ccccc3)c2=N)Oc2ccc3ccccc3c21 (centres undefined) | . | . | 56.2µM* | . | . | .
COc1cccc(CNC(=O)CCc2c(C)nc3c(c(C)nn3-c3ccc(C)c(C)c3)c2C)c1 | 4.0% | . | -12.1% | 11.3% | -1.4%[59 µM] | .
CCOc1cc(N2CCOCC2)c(OCC)cc1NC(=O)c1oc2ccccc2c1C | . | -9.6 | -19.9% | -1.6% | -7.2% | 0.0
Cc1cc(C)c(NC(=O)CN2c3ccccc3S(=O)(=O)c3ccccc32)c(C)c1 | 0.3% | . | -27.3% | 84.7% | 10.1%[59 µM] | .
O=C1C=C(c2ccc3cc[nH]c3c2)C[C@@H](c2ccc3c(c2)OCO3)C1 | 50.1µM* | -12.1 | 56.2µM* | ? | -4.0%[0.501 µM] | ?
COc1ccc(C)cc1NC(=O)c1cc(S(=O)(=O)NC2CCCCCC2)ccc1F | -0.2% | . | -17.4% | 20.4% | 18.4%[59 µM] | .
COc1cc2nc(NCc3ccccc3Cl)n3nc(-c4cccnc4)nc3c2cc1OC | -1.0% | . | -23.6% | 11.8% | 7.8%[59 µM] | .
Cc1ccc(Cl)cc1NS(=O)(=O)c1cc2c(cc1Cl)CCC(=O)N2 | . | . | -18.4% | . | . | .
CCOc1cc(C#N)c(NC(=O)c2ccc(OC)c(S(=O)(=O)N3CCN(c4ccccc4)CC3)c2)cc1OCC | -17.6% | . | -12.3% | 18.4% | ? | .
CN(C)c1ccc(CNC(=O)c2ccc(NC(=O)N3CCCCc4ccccc43)cc2)cc1 | 28.2µM* | . | 35.5µM* | 8.6% | ? | .
COC(=O)C(C(=O)OC)C(C[N+](=O)[O-])c1ccc(OC)c(OC)c1 (centres undefined) | 3.7%[57.1 µM] | 0.8 | 2.9% | 34.2% | 13.9%[59 µM] | 0.8
O=P(O)(O)OC1[C@H](O)[C@H](OP(=O)(O)O)C(OP(=O)(O)O)[C@H](OP(=O)(O)O)[C@H]1O (some centres undefined) | . | . | . | . | 15.2%[2.33 µM] | .
CC(=C\c1ccco1)/C=C(\C#N)C(=O)NCCc1c[nH]c2ccccc12 | ? | -6.5 | ? | 9.2% | 12.6µM* | 3.4
O=c1c2sc3ccccc3c2n(Cc2ccccc2F)c(=O)n1CCc1ccccc1 | -6.6% | . | -11.9% | 37.9% | 1.3%[59 µM] | .
Cc1cc(NS(=O)(=O)c2ccc(NC(=O)/C=C/c3ccc(C)o3)cc2)nc(C)n1 | -28.4% | -28.9 | 22.4µM* | -26.0% | 8.91µM* | .
Cc1ccc(C)c(N2CCN(C(=O)CCS(=O)(=O)c3ccc4c(c3)CC(=O)N4C)CC2)c1 | -19.9% | . | -22.7% | -3.9% | -11.2%[59 µM] | .
COc1nc(N)nc(NC(=O)c2cccs2)c1N=O | . | -6.1 | 28.2µM* | 13.6% | . | -12.3
COc1ccc(N2CCN(C(=O)CCS(=O)(=O)c3ccc(OC)cc3)CC2)cc1 | 3.3% | 0.4 | -13.1% | 27.9% | ? | .
SMILES | BAZ2B block | Six1-Eya2 blk | JMJD2A Tudor | HP1b chromo inh | G9a inh | CtBP-E1A inh
Cc1ccc2nc(NC(=S)NC(=O)c3ccco3)sc2c1 | -7.5% | -12.8 | -16.3% | -11.0% | 50.1µM* | -3.0
O=C1C(C=NCc2ccccn2)=C(O)c2ccccc21 | 89.1µM* | ? | -7.4% | 21.3% | 4.1% | ?
O=C(CNc1cc(S(=O)(=O)N2CCOCC2)ccc1NCC1CCCO1)Nc1ccc(C(F)(F)F)cc1 (centres undefined) | 0.5% | -3.9 | ? | -22.5% | 0.7%[12.7 µM] | -21.9
CCN(CC)c1ccc(/C=N/n2c(-c3ccccc3Br)n[nH]c2=S)cc1 | ? | -12.5 | ? | ? | 2.82µM* | 0.1
COCCn1nnnc1CN1CCN(C(=O)c2ccco2)CC1 | 0.9% | 7.8 | -7.0% | 1.0% | 16.9% | 5.3
Cc1ccc(C(=O)c2oc3ccccc3c2NC(=O)COc2ccc(C(C)(C)C)cc2)cc1 | 1.3% | . | 4.1% | 56.3% | 13.5%[59 µM] | .
COc1ccc(-c2cc(C(=O)OCC(=O)c3cccc(OC)c3)c3cccc(Cl)c3n2)cc1 | 21.9% | . | 15.2% | 59.2% | 26.1%[59 µM] | .
CCc1nc2ccc(C(=O)NCc3ccc(SC)cc3)cc2nc1CC | -1.8% | . | -6.3% | 32.6% | -1.2%[59 µM] | .
[O-]/[N+](=C\c1ccc(F)cc1)c1ccccc1 | 3.5% | 7.4 | -1.2% | 4.0% | 7.94µM* | 6.9
O=C(O)c1ccc(C=NN=Cc2ccco2)cc1 | . | 2.5 | -8.3% | 21.8% | . | -6.0
O=C(c1ccccc1)n1c(=S)nc2ccccn21 | 5.7% | 3.0 | -13.5% | 7.3% | ? | 8.6
Cc1n[nH]c(=O)[nH]c1=O | . | . | . | . | 16.3%[21.5 µM] | .
O=C(Nc1ccc(Nc2ccccc2)cc1)c1ccc(Br)o1 | 22.4µM* | -23.7 | 39.8µM* | ? | 35.5µM* | -29.3
Cc1c(O)c(CN2CCCCC2)cc2c3c(c(=O)oc12)CCC3 | 2.9% | -2.8 | -10.4% | 26.1% | 2.7%[12.7 µM] | -1.6
COc1ccc(-n2c(=S)[nH]c3cc(C(=O)NCCCN4CCCC4=O)ccc3c2=O)c(OC)c1 | -3.5% | 10.4 | 14.1µM* | 50.1% | 31.6µM* | 0.0
CCN(CC)CCSc1nc2c([nH]1)c(=S)n(C)c(=O)n2C | . | -3.1 | 17.8µM* | 23.9% | . | -0.3
Cc1cc(C(=O)OCC(=O)N2CCOCC2)c2ccccc2n1 | 6.8% | 1.7 | 35.5µM* | ? | 0.1%[59 µM] | -1.5
O=C(/C=C/c1ccco1)Nc1cccnc1Cl | -12.6% | -3.9 | -5.6% | 4.7% | 79.4µM* | .
CCCN1CCN(c2cc3c(cc2F)c(=O)c(S(=O)(=O)c2ccc(CC)cc2)cn3CC)CC1 | -6.6% | . | -14.5% | 37.6% | -4.5%[59 µM] | .

Source: PubChem BioAssay
